{"source": "ChEMBL document CHEMBL1201862", "about": "“PubChem BioAssay data set” (2004)", "note": "Hit rate of the full screen: of about 400,000 compounds, about 2,100 (0.53%) were called active. Not shown: some 14% with an inconclusive outcome. The rule behind the calls is not given here. Shown is part of a subset that was picked to be rich in actives."}
{"molecular_target": "Ataxin-2 (Homo sapiens) (UniProt Q99700)", "sequence (Q99700 whole entry)": "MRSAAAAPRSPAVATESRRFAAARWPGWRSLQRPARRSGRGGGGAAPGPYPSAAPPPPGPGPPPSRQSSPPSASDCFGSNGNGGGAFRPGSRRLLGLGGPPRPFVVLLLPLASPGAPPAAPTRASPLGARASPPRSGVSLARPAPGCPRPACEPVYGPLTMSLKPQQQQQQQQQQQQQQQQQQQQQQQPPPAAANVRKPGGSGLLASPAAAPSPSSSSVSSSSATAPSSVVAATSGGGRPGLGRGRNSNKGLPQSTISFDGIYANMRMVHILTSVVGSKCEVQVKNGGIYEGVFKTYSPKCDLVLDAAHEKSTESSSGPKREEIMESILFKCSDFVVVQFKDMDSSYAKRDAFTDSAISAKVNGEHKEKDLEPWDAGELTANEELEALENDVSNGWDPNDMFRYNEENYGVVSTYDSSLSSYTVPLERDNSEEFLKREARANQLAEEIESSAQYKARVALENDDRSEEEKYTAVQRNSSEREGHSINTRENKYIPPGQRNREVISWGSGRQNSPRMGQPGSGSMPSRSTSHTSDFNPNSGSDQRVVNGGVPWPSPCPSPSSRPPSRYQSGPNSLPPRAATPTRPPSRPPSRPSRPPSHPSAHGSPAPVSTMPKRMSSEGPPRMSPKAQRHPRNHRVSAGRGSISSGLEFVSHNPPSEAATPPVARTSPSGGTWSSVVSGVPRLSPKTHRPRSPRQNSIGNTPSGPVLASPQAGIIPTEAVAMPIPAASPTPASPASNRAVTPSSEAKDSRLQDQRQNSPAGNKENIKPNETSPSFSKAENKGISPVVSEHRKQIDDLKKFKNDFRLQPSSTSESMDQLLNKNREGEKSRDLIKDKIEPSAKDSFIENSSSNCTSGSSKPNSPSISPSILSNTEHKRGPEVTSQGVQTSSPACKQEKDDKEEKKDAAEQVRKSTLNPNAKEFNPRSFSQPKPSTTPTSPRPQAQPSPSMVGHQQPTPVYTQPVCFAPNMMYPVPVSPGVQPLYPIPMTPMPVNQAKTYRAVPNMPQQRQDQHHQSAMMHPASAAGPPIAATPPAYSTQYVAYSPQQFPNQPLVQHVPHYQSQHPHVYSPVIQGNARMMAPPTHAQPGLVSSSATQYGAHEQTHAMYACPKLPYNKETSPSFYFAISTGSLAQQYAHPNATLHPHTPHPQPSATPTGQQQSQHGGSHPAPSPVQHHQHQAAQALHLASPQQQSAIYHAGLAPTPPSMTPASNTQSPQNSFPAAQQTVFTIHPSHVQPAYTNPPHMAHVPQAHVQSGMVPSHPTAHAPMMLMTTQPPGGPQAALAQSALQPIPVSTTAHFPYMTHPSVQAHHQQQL", "assay": "qHTS for Inhibitors of ATXN expression.", "type": "functional"}
{"smiles": "FC(F)(F)c1cnc(NNC(=S)Nc2ccccc2)c(Cl)c1", "Potency": "inactive"}
{"smiles": "O=C(NCC1CCCCC1)C1(CC2CC(c3cccc(Br)c3)=NO2)CCNCC1", "note": "(stereo not drawn)", "Potency": "35.5 µM (active)"}
{"smiles": "c1ccc(-c2cn3nc4c(nc3n2)CCCC4)cc1", "Potency": "inactive"}
{"smiles": "N#Cc1c2ccc(O)cc2n2ccccc12", "Potency": "inactive"}
{"smiles": "Cc1ccc2c(c1)OC(c1ccc3c(c1)OCCO3)CC2=O", "note": "(stereo not drawn)", "Potency": "inactive"}
{"smiles": "Cn1c(C(=O)N2CCc3ccccc3C2)cc2c(=O)n3ccccc3nc21", "Potency": "inactive"}
{"smiles": "COc1ccc2nc(-c3ccco3)c(-c3ccco3)nc2c1", "Potency": "inactive"}
{"smiles": "CCN(CC)c1ccc(/C=C/C(=O)C2C(=O)C=C(C)OC2=O)cc1", "note": "(stereo not drawn)", "Potency": "inactive"}
{"smiles": "CN1/C(=C\\C(=O)c2cccnc2)C(C)(C)c2ccccc21", "Potency": "inactive"}
{"smiles": "CCc1ccc(C(c2ccccc2)c2c(C)[nH]c3ccccc23)s1", "note": "(stereo not drawn)", "Potency": "39.8 µM (active)"}
{"smiles": "CCC1CCCCN1S(=O)(=O)c1ccc(C(=O)Nc2sc3c(c2C(=O)NC)CCC3)cc1", "note": "(stereo not drawn)", "Potency": "inactive"}
{"smiles": "O=C(Nc1ccccc1)N1CCN(C2c3ccccc3-c3ccccc32)CC1", "Potency": "inactive"}
{"smiles": "CCN1CN=C(S)N(c2ccccc2C)C1", "Potency": "inactive"}
{"smiles": "CCCCC[C@H](C)N1C[C@H](COCc2ccccc2)Oc2cc(N3CCC[C@H]3CO)ccc2S1(=O)=O", "Potency": "28.2 µM (active)"}
{"smiles": "Cc1nc(N2N=C3/C(=C/c4ccc(F)cc4)CCCC3C2c2ccc(F)cc2)sc1C(=O)N(C)C", "note": "(stereo not drawn)", "Potency": "inactive"}
{"smiles": "O=C(c1ccccc1)c1cccc(C(=O)c2ccccc2)c1", "Potency": "inactive"}
{"smiles": "COc1ccc(Nc2nc(Nc3ccc(OC)cc3OC)nc(N3CCN(C)CC3)n2)c(OC)c1", "Potency": "inactive"}
{"smiles": "COC(=O)/C(=C1/Oc2cc(C)oc(=O)c2S1)C(F)(F)F", "Potency": "20 µM (active)"}
{"smiles": "COCCCn1c(C(=O)NCCN2CCOCC2)cc2c(=O)n3ccccc3nc21", "Potency": "inactive"}
{"smiles": "COc1cc(/C=C2\\C(=N)N3N=C(CC(=O)N4CCCCC4)SC3=NC2=O)ccc1O", "Potency": "inactive"}
{"smiles": "CCN(CC)CCn1c(C)nc2c(sc3nc4c(cc32)COC(C)(C)C4)c1=O", "Potency": "inactive"}
{"smiles": "COc1cc(/C=N/NC(=O)Nc2cccc3nsnc23)cc(OC)c1OC", "Potency": "inactive"}
{"smiles": "O=[N+]([O-])c1cccc(NC(=S)N2CCOCC2)c1", "Potency": "inactive"}
{"smiles": "CC1=CC(=Nc2c(C)n(C)n(-c3ccccc3)c2=O)C=C(C)C1=O", "Potency": "35.5 µM (active)"}
{"smiles": "CCOc1ccccc1NC(=O)COC(=O)C(Cc1ccccc1)NC(=O)c1ccco1", "note": "(stereo not drawn)", "Potency": "inactive"}
{"smiles": "COc1cccc(C(=O)/C=C2\\Sc3ccccc3N2C)c1", "Potency": "inactive"}
{"smiles": "Cc1noc2ncnc(N3CCCC(C(=O)Nc4cccc(C(F)(F)F)c4)C3)c12", "note": "(stereo not drawn)", "Potency": "31.6 µM (active)"}
{"smiles": "N#Cc1cccc(-c2csc(C(O)(c3ccccc3)C(F)(F)F)n2)c1", "note": "(stereo not drawn)", "Potency": "20 µM (active)"}
{"smiles": "Cn1nc(-c2ccccc2)c2nc3ccccc3nc21", "Potency": "inactive"}
{"smiles": "CCOC(=O)c1cc(C(=O)OCC)c2ccccn2c1=O", "Potency": "inactive"}
{"smiles": "Cc1ccc(S(=O)(=O)N2C[C@@H](C)[C@]3(C2)[C@H](O)[C@H](OC(=O)Nc2cccs2)C[C@H]2C(=O)N(c4ccccc4)C(=O)[C@H]23)cc1", "Potency": "35.5 µM (active)"}
{"smiles": "CCN1C(=O)N(CC)C2C1N(CO)C(=O)N2CO", "note": "(stereo not drawn)", "Potency": "inactive"}
{"smiles": "O=C(COC(=O)c1ccc2[nH]c3c(c2c1)CCCC3)NC1CCS(=O)(=O)C1", "note": "(stereo not drawn)", "Potency": "inactive"}
{"smiles": "COc1ccc(Cn2cc(C(=O)c3ccc(C)c(C)c3)c(=O)c3ccccc32)cc1", "Potency": "31.6 µM (active)"}
{"smiles": "CCN(CC)S(=O)(=O)c1ccc(N2CCCC2)c(NC(=O)Cc2cc(OC)c(OC)c(OC)c2)c1", "Potency": "inactive"}
{"smiles": "CC(=O)N(Cc1ccccc1)c1ncc2c(n1)c(=O)c(C#N)c1ccccn12", "Potency": "inactive"}
{"smiles": "CCCCCc1cc(=O)oc2c(C(CCN3CCCC(C)C3)c3ccc(N(C)C)cc3)c(OC)cc(OC)c12", "note": "(stereo not drawn)", "Potency": "22.4 µM (active)"}
{"smiles": "CN1CCN(C2=C(Cl)C(=O)c3ccccc3C2=O)CC1", "Potency": "16.8 µM (active)"}
{"smiles": "CCOC(=O)N1CCN(S(=O)(=O)c2ccc3c4c(cccc24)C(=O)N3)CC1", "Potency": "inactive"}
{"smiles": "CC(C)C(=O)NNC(=O)CSc1nnc(-c2ccccc2)c(-c2ccccc2)n1", "Potency": "inactive"}
{"smiles": "CC(C)N=C(S)NN=C1c2ccccc2-c2ccccc21", "Potency": "inactive"}
{"smiles": "CCC(C)n1c(=N)c(C(=O)NC2CCCCC2)cc2c(=O)n3ccccc3nc21", "note": "(stereo not drawn)", "Potency": "inactive"}
{"smiles": "CCOC(=O)C1=C(C)NC(=O)NC1c1ccc(N2CCC(c3ccccc3)=N2)cc1", "note": "(stereo not drawn)", "Potency": "inactive"}
{"smiles": "Cc1cc(Cl)ccc1C(=O)C1CCCN(C(=O)/C=C/c2cnn(C)c2)C1", "note": "(stereo not drawn)", "Potency": "inactive"}
{"smiles": "COc1ccc(C(=O)/C=C/C(=O)N(CC(=O)NCCC(C)C)Cc2cccs2)c(O)c1", "Potency": "31.6 µM (active)"}
{"smiles": "COCCCNC(=O)c1ccc2nc3ccccc3c(=O)n2c1", "Potency": "inactive"}
{"smiles": "Cn1cnnc1SCC(=O)Nc1cccc(S(=O)(=O)N2CCOCC2)c1", "Potency": "inactive"}
{"smiles": "Cn1nc(NC(=O)C(F)(F)F)c2ncc(-c3ccc(Cl)cc3)nc21", "Potency": "inactive"}
{"smiles": "CN1CCc2c(sc3c2C(=O)NC(c2ccccc2)N3)C1", "note": "(stereo not drawn)", "Potency": "inactive"}
{"smiles": "O=C(OCn1ncc(Cl)c(Cl)c1=O)c1ccccc1Cl", "Potency": "15.8 µM (active)"}
{"smiles": "O=c1c2ccccc2oc2cc(NCCCN3CCOCC3)ccc12", "Potency": "inactive"}
{"smiles": "CCCC(=O)NCn1nnc(-c2ccc(Cl)cc2)n1", "Potency": "inactive"}
{"smiles": "Clc1cccc(Cc2c(-c3ccco3)nc3ccc(Br)cn23)c1", "Potency": "31.6 µM (active)"}
